From PubChem BioAssay (EPA / NIEHS)
Records with an inconclusive call do not appear. The source made the active and inactive calls. Rule for the calls, unless noted: active = hit-call score of the fitted dose curve at least 0.9, where 1 is the maximum; inactive = score below 0.9.

Columns and labels:
[1] = ATG_CRE_CIS: Attagene CIS-FACTORIAL HepG2 Assay for human cAMP Responsive Element (CRE) binding protein 3 (AID 2282926); conditions: HepG2 CRE cis-reporter, Attagene multiplexed mRNA; actives raise or lower the signal
Method in brief: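 Human liver HepG2, transient MRTU transfection, 24 h compound exposure. Total RNA → oligo(dT) RT → PCR → 6-FAM primer extension → HpaI cut → CE. Activity called both directions vs DMSO.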

[2] = ATG_DR4_LXR_CIS: Attagene CIS-FACTORIAL HepG2 Assay for human Liver X Receptor (LXR), DR4 submotif (AID 2282929); conditions: HepG2 Attagene DR4 cis-reporter, mRNA transcription; actives raise or lower the signal
Method in brief: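 Measures endogenous transcription factor activity via a DR4-driven reporter transcript in human HepG2 cells. Compounds incubated 24 h; mRNA quantified by RT-PCR and capillary electrophoresis, analysed as gain or loss of signal versus DMSO.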

[3] = ATG_AP_1_CIS: Attagene CIS-FACTORIAL HepG2 Assay for human Activator Protein 1 (AP-1) (AID 2282931); conditions: HepG2 Attagene cis-factorial AP-1 reporter mRNA; actives raise or lower the signal
Method in brief: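 Bidirectional concentration-response fitting against DMSO controls. Underlying signal: reporter mRNA from cis-promoter constructs in transiently transfected HepG2, measured after 24 h by RT-PCR and capillary electrophoresis.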

[4] = ATG_Ets_CIS: Attagene CIS-FACTORIAL HepG2 Assay for human Erythroblast Transformation Specific (ETS) (AID 2282941); conditions: HepG2 ETS cis-reporter transcription, actives raise or lower the signal
Method in brief: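 Human HepG2 hepatoma cells were transiently transfected with promoter-driven reporter constructs and treated for 24 hours. Reporter transcripts were quantified by RT-PCR with fluorescent primer extension; bidirectional curve fitting used DMSO as reference.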

[5] = molecular target: Hypoxia-inducible factor 1-alpha (Homo sapiens) (UniProt Q16665); test: ATG_HIF1a_CIS: Attagene CIS-FACTORIAL HepG2 Assay for human Hypoxia Inducible Factor 1 (HIF1A) (AID 2282951); conditions: HepG2 Attagene cis-factorial HIF1a reporter transcription; actives raise or lower the signal
Method in brief: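 In this multiplexed cell assay, HepG2 cells bearing transfected cis reporters are dosed for 24 h and reporter mRNA is read by RT-PCR plus capillary electrophoresis; signal increases and decreases are both scored against DMSO.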

[6] = molecular target: Heat shock factor protein 1 (Homo sapiens) (UniProt Q00613); test: ATG_HSE_CIS: Attagene CIS-FACTORIAL HepG2 Assay for human Heat Shock Transcription Factor 1 (HSE) (AID 2282953); conditions: HepG2 HSE cis-reporter, Attagene RNA transcription; actives raise or lower the signal
Method in brief: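 Endogenous transcription factor activity captured via cis-promoter reporter units transfected into HepG2; treatment lasted 24 h. Fluorescence intensity of reporter fragments analysed with bidirectional curve fitting, DMSO baseline.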

[7] = molecular target: Paired box protein Pax-6 (Homo sapiens) (UniProt P26367); test: ATG_Pax6_CIS: Attagene CIS-FACTORIAL HepG2 Assay for human Paired Box 6 (PAX6) (AID 2282956); conditions: HepG2 CIS-FACTORIAL PAX6 reporter transcription, RNA readout; actives raise or lower the signal
Method in brief: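 Multiplexed cis-reporter HepG2 system; 24 h treatment; reporter mRNA read by RT-PCR/CE fluorescence; bidirectional fit vs DMSO.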

[8] = molecular target: Signal transducer and activator of transcription 3 (Homo sapiens) (UniProt P40763); test: ATG_STAT3_CIS: Attagene CIS-FACTORIAL HepG2 Assay for human Signal Transducer and Activator of Transcription 3 (STAT3) (AID 2282963); conditions: HepG2, Attagene cis-factorial STAT3 reporter transcription; actives raise or lower the signal
Method in brief: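 HepG2 cells transiently transfected with cis-element-driven multiple reporter transcription units; after 24 h chemical exposure, reporter mRNA measured by RT-PCR, 6-FAM primer-extension labelling, HpaI digestion and capillary electrophoresis. Bidirectional fitting versus DMSO baseline.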

[9] = ATG_TA_CIS: Attagene CIS-FACTORIAL HepG2 Assay for human TA Basal Promoter (AID 2282964); conditions: HepG2 Attagene CIS-factorial TA basal promoter reporter; actives raise or lower the signal
Method in brief: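 Fluorescence from labelled RT-PCR reporter fragments, separated by capillary electrophoresis, gives the signal. Cells: HepG2 transiently carrying multiple reporter units, 24 h chemical dosing. Gain or loss relative to DMSO.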

[10] = ATG_TCF_b_cat_CIS: Attagene CIS-FACTORIAL HepG2 Assay for human T-Cell-Factor with beta-catenin (TCF/b-cat) (AID 2282965); conditions: HepG2 TCF/beta-catenin cis-reporter transcription, actives raise or lower the signal
Method in brief: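 Using capillary electrophoresis as the read-out, labelled reporter cDNA fragments from transiently transfected HepG2 were sized and quantified. Exposure lasted 24 hours; activity in either direction was referenced to DMSO.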

[11] = ATG_TAL_CIS: Attagene CIS-FACTORIAL HepG2 Assay for human TAL Basal Promoter (AID 2282966); conditions: HepG2 Attagene cis-factorial TAL promoter reporter; actives raise or lower the signal;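 note: background control endpoint measuring basal TAL promoter reporter mRNA not a specific factor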
Method in brief: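 Fluorescence of labelled reporter cDNA fragments, resolved by capillary electrophoresis, gave the readout. Human HepG2 liver cells carried transiently transfected cis-element reporter units and were treated for 24 hours; activity was fitted bidirectionally against DMSO.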

[12] = molecular target: X-box-binding protein 1 (Homo sapiens) (UniProt P17861); test: ATG_Xbp1_CIS: Attagene CIS-FACTORIAL HepG2 Assay for human X-box Binding Protein 1 (XBP1) (AID 2282972); conditions: HepG2 XBP1 cis-element reporter, Attagene multiplex; actives raise or lower the signal
Method in brief: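 Fluorescence-labelled cDNA fragments from reporter transcripts, separated by capillary electrophoresis, give the signal. Source: HepG2 cells transfected with promoter-driven reporter units, harvested 24 h post-dose. DMSO served as reference for bidirectional curve fitting.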

[13] = molecular target: Transcriptional activator Myb (Homo sapiens) (UniProt P10242); test: ATG_Myb_CIS: Attagene CIS-FACTORIAL HepG2 Assay for human Myeloblastosis (Myb) Proto-Oncogene Transcription Factor (AID 2282986); conditions: HepG2 Attagene CIS-FACTORIAL Myb reporter transcription; actives raise or lower the signal
Method in brief: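 Fluorescence signals from capillary electrophoresis of RT-PCR-amplified reporter cDNA give the read-out. Cells: HepG2 transfected with multiple cis-regulated reporter units. Exposure lasts 24 hours; DMSO defines baseline for gain or loss of signal.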

[14] = ATG_NFI_CIS: Attagene CIS-FACTORIAL HepG2 Assay for human Nuclear Factor I (NFI) (AID 2282989); conditions: HepG2 cis-regulatory reporter, NFI response element transcription; actives raise or lower the signal
Method in brief: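 Cells: human liver HepG2, transiently transfected with promoter-regulated reporter transcription units. Exposure 24 h. Detection: fluorescent RT-PCR products separated by capillary electrophoresis, normalised to DMSO negative control.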

[15] = molecular target: Myc proto-oncogene protein (Homo sapiens) (UniProt P01106); test: ATG_Myc_CIS: Attagene CIS-FACTORIAL HepG2 Assay for human Myelocytomatosis (Myc) Proto-Oncogene Transcription Factor (AID 2282990); conditions: HepG2, Attagene cis-reporter transcription factor activity; actives raise or lower the signal
Method in brief: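 Multiplexed cis-reporter transcription in HepG2 cells after 24 h chemical treatment. Reporter mRNA measured by RT-PCR and capillary electrophoresis fluorescence; activity fitted bidirectionally against DMSO control.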

[16] = ATG_NRF2_ARE_CIS: Attagene CIS-FACTORIAL HepG2 Assay for human Nuclear Factor Erythroid 2 Related Factor 2 (NFR2) response to Antioxidant Response Elements (ARE) (AID 2282992); conditions: HepG2 Attagene ARE/NRF2 reporter, transcription factor activity; actives raise or lower the signal
Method in brief: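 Multiplexed reporter mRNA profiling in HepG2 after a 24 h chemical exposure. Curves fitted in both directions relative to DMSO negative control.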

[17] = ATG_Oct_MLP_CIS: Attagene CIS-FACTORIAL HepG2 Assay for human Octamer-Binding Transcription Factor (Oct) (AID 2282993); conditions: HepG2 Attagene cis-factorial Oct reporter, mRNA; actives raise or lower the signal
Method in brief: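 HepG2, transient MRTU transfection, cis promoter elements; 24 h dosing; RT-PCR/CE fluorescence read-out of reporter mRNA; fit both directions vs DMSO.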

[18] = molecular target: Cellular tumor antigen p53 (Homo sapiens) (UniProt P04637); test: ATG_p53_CIS: Attagene CIS-FACTORIAL HepG2 Assay for human p53 Transcription Factor (AID 2282994); conditions: HepG2 p53 cis-element reporter, Attagene mRNA; actives raise or lower the signal
Method in brief: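 Multiplexed reporter mRNA assay in human HepG2 liver cells; cis-regulated units report endogenous factor activity. Values come from bidirectional curve fitting against DMSO negative control after 24 h treatment.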

[19] = molecular target: Nuclear receptor subfamily 1 group I member 2 (Homo sapiens) (UniProt O75469); test: ATG_PXR_TRANS: Attagene TRANS-FACTORIAL HepG2 Assay for human Pregnane X Receptor (PXR) (AID 2283008; active = hit-call score of the fitted dose curve at least 0.9, where 1 is the maximum)
Method in brief: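 Measures mRNA induction of a GAL4-UAS-driven reporter in human HepG2 cells transiently expressing PXR fused to Gal4, following 24 h treatment. DMSO served as negative control and baseline.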

[20] = ATG_XTT_Cytotoxicity: Cytotoxicity Assessment in the Attagene TRANS-FACTORIAL HepG2 Assay (AID 2283584; active = hit-call score of the fitted dose curve at least 0.9, where 1 is the maximum;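 for AC50: cells exposed to compound for 24 h before reading; active means loss of viability signal versus DMSO baseline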)
Method in brief: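 Cells: human HepG2, transiently transfected with MRTU reporter constructs. Exposure 24 h. Readout: XTT, cell number. Baseline/neg ctrl DMSO; loss-of-signal scored.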

Measured: AC50

Sequence of Paired box protein Pax-6 (Homo sapiens) (P26367 whole entry, looked up): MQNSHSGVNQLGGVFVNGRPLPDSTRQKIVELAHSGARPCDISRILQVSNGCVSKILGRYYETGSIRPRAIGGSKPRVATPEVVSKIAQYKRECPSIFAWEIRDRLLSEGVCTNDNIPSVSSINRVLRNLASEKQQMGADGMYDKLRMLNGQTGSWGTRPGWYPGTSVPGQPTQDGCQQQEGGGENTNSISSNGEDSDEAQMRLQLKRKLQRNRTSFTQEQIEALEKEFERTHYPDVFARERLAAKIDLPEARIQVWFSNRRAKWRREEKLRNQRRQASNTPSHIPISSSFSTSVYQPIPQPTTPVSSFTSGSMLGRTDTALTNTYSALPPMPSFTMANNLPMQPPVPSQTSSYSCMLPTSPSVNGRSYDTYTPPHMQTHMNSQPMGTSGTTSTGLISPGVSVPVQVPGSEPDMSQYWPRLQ
Sequence of Cellular tumor antigen p53 (Homo sapiens) (P04637 whole entry, looked up): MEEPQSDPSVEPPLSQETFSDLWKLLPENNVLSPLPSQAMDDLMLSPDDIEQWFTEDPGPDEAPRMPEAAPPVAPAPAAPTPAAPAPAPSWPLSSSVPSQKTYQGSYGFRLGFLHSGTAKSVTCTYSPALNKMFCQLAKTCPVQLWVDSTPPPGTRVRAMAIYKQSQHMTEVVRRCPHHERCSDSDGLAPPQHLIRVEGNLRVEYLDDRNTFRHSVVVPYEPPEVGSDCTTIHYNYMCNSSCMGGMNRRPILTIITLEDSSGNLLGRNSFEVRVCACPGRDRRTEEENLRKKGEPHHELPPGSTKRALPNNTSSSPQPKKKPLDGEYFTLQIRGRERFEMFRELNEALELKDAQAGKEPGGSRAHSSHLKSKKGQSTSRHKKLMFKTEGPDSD
Sequence of Signal transducer and activator of transcription 3 (Homo sapiens) (P40763 whole entry, looked up): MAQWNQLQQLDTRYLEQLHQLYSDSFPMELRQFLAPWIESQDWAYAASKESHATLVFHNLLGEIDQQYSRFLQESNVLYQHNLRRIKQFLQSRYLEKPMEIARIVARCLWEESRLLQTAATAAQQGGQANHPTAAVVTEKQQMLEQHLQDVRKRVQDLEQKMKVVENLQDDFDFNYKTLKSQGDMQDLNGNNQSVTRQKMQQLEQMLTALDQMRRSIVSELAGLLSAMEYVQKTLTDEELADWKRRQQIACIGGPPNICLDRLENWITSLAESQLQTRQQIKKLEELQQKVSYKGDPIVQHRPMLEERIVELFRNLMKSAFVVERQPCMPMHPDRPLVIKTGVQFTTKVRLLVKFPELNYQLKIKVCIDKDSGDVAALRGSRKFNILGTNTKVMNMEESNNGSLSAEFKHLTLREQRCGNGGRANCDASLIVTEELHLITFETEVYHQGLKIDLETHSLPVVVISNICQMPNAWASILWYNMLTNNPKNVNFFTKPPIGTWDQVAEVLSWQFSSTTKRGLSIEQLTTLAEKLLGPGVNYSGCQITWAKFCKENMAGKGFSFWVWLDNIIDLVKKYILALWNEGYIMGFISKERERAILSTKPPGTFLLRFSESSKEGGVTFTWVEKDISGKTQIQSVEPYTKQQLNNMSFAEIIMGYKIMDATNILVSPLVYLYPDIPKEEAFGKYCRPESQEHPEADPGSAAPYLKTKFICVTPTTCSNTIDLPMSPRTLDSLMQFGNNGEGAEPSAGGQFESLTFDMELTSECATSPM
Sequence of Transcriptional activator Myb (Homo sapiens) (P10242 whole entry, looked up): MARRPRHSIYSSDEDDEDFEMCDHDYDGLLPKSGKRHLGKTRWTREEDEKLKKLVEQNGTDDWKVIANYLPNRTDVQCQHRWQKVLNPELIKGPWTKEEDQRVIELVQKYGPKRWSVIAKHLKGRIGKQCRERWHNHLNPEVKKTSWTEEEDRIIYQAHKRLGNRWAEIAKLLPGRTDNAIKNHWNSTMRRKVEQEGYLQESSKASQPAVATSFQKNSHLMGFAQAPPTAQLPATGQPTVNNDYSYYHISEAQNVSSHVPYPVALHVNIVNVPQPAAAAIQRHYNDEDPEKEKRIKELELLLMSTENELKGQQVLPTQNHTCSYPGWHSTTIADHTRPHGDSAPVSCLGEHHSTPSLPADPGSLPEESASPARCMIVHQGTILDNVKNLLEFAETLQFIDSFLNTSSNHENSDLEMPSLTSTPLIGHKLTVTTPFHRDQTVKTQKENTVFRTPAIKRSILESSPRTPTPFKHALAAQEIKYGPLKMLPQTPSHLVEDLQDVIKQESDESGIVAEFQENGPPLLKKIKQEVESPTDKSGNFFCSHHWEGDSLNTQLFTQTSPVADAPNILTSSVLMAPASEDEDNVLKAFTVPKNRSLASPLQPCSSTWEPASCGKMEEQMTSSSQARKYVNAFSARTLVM
Sequence of Myc proto-oncogene protein (Homo sapiens) (P01106 whole entry, looked up): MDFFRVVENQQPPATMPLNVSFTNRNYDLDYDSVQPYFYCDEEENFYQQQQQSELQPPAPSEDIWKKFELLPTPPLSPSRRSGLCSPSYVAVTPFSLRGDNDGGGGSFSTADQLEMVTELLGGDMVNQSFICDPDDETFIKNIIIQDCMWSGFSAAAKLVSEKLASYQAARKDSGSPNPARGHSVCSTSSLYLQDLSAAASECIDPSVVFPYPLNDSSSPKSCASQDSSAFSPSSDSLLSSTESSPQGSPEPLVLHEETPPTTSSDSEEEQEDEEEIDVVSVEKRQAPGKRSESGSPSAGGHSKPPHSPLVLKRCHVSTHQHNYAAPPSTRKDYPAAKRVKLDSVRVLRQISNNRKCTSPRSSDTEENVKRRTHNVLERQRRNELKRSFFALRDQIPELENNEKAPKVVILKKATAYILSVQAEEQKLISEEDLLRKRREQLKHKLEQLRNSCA
Sequence of X-box-binding protein 1 (Homo sapiens) (P17861 whole entry, looked up, the tested form may be a part): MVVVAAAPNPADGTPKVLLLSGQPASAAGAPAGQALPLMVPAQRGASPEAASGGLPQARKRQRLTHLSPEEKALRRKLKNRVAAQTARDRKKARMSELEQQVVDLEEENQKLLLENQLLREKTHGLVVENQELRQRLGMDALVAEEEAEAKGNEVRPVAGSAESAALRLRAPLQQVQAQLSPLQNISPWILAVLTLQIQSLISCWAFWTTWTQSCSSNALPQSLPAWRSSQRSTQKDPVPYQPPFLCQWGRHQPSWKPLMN
Sequence of Nuclear receptor subfamily 1 group I member 2 (Homo sapiens) (O75469 whole entry, looked up, the tested form may be a part): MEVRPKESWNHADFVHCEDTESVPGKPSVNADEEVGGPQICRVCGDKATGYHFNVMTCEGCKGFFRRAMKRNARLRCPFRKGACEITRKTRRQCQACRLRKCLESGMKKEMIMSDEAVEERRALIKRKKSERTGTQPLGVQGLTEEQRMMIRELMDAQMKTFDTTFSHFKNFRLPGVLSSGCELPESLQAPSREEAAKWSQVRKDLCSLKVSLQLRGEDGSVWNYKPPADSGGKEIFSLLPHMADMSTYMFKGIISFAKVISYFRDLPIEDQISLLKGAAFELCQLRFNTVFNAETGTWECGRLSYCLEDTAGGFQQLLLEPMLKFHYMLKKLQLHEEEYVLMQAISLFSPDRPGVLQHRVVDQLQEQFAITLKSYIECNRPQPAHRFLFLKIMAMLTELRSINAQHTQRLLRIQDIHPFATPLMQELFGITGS
Sequence of Hypoxia-inducible factor 1-alpha (Homo sapiens) (Q16665 whole entry, looked up): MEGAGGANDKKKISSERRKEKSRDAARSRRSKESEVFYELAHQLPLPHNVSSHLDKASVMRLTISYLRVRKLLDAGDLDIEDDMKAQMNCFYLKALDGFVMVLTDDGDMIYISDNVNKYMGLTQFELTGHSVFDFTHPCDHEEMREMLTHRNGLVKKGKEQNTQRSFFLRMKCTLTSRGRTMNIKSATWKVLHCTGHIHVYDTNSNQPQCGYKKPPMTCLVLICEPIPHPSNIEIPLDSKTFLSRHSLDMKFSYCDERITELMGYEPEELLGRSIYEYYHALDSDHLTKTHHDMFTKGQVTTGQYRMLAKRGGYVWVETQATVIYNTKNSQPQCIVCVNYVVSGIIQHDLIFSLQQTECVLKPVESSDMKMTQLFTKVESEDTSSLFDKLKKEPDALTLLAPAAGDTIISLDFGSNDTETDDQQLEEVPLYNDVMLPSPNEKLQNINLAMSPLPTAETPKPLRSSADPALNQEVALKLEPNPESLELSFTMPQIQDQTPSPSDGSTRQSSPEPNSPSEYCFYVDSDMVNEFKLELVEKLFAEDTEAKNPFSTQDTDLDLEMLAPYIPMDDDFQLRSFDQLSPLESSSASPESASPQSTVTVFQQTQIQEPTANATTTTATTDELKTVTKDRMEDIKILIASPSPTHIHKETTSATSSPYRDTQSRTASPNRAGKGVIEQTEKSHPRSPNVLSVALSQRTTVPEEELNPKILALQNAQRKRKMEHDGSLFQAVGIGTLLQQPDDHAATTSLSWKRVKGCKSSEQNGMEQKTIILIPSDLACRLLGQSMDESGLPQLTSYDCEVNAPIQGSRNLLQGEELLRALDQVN
Sequence of Heat shock factor protein 1 (Homo sapiens) (Q00613 whole entry, looked up, the tested form may be a part): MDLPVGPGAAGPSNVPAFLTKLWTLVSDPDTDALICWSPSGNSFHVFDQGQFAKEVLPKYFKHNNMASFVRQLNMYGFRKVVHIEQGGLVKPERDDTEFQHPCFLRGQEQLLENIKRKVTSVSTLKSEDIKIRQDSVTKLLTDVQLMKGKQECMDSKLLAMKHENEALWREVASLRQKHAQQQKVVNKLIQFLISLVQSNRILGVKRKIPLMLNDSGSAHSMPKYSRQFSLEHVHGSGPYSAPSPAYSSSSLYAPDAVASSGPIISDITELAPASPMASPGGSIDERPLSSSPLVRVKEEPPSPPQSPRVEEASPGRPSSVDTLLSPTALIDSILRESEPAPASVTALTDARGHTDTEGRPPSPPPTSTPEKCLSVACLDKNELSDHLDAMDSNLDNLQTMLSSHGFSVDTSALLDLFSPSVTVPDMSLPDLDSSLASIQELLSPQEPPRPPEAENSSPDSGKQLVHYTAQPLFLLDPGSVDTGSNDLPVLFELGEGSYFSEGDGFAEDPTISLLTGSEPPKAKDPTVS

O=C(CC(C(=O)OC1CCCCC1)S(=O)(=O)O)OC1CCCCC1 (stereo not drawn)
inactive: all assays above

CC/C=C\CC/C=C/C(OCC)OCC
active: [4] 100 µM | [6] 156 µM | [16] 26.2 µM | [18] 187 µM
not listed: [20]
inactive: all other assays above

CCCCCCCCCCCCCC
not listed: [7]
inactive: all other assays above

Cc1cc(-n2nc3ccc(Cl)cc3n2)c(O)c(C(C)(C)C)c1
inactive: all assays above

Nc1nnc(-c2ccc([N+](=O)[O-])o2)o1
active: [3] 33.4 µM | [15] 12 µM | [16] 20.8 µM | [20] 159 µM
not listed: [4] | [19]
inactive: all other assays above

CC/C=C\CC1=C(C)CCC1=O
active: [16] 35.9 µM
not listed: [3]
inactive: all other assays above

CC1=C(CC=O)C(C)(C)CCC1
active: [16] 30.2 µM | [19] 1.38 µM
not listed: [3] | [20]
inactive: all other assays above
